Experiments:
Test in all cases: DAPPL (digital affinity profiling via proximity ligation, sequencing); 10 mM Tris-HCl pH 7.5, 50 mM NaCl, 1 mM DTT, 4% glycerol, room temperature, 30 min; GST-TFs on glutathione beads, 16-mer random dsDNA library, 0.1% formaldehyde crosslink after washing; high values mean tight binding
FLI1 = target: T1, FLI1 (Homo sapiens, UniProt Q01543 1-452); conditions: protein: recombinant; tags: N-terminal GST; dsDNA, one strand shown
T1 sequence: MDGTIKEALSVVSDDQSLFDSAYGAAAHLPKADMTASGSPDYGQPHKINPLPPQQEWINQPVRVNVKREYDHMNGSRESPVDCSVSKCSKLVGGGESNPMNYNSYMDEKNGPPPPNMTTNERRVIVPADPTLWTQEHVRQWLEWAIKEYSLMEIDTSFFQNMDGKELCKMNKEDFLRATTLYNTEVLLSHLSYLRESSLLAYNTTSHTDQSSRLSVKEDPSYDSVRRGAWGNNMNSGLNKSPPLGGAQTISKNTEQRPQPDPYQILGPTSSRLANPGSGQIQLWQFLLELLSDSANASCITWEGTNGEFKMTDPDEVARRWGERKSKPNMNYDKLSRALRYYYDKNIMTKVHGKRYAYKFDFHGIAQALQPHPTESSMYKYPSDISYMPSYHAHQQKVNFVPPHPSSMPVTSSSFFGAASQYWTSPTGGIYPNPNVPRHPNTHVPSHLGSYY
In short: (§1)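 Pools of DNA-barcoded human transcription factors, expressed in yeast as GST fusions on glutathione beads and combined with a tag-only sample, were incubated with 200 nmole of a 16-mer random double-stranded DNA library. Incubation took 30 min at room temperature in Tris/NaCl/DTT/glycerol buffer and was followed by washing, 0.1% formaldehyde crosslinking, proximity ligation (BsaI/T4 ligase, 1 h, 37 °C), PCR amplification and sequencing on an Illumina NextSeq500. Binding signal is the ratio of a hexamer's read frequency for a factor to its frequency for the tag-only sample.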

ELK1 = target: T2, ELK1 (Homo sapiens, UniProt P19419 1-428); conditions: protein: recombinant; tags: N-terminal GST; dsDNA, one strand shown
T2 sequence: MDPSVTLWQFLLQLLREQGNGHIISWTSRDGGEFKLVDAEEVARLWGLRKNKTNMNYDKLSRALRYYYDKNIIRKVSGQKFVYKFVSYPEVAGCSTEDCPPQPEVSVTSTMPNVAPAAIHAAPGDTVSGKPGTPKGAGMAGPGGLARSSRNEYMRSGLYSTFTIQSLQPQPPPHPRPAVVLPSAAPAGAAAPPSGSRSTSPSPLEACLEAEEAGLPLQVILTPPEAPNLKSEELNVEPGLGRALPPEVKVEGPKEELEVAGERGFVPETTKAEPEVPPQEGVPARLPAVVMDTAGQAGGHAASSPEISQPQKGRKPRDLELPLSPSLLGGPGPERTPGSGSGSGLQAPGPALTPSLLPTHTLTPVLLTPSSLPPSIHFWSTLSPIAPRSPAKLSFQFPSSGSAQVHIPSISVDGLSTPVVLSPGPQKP
In short: as §1

GABPA = target: T3, GABPA (Homo sapiens, UniProt Q06546 1-454); conditions: protein: recombinant; tags: N-terminal GST; dsDNA, one strand shown
T3 sequence: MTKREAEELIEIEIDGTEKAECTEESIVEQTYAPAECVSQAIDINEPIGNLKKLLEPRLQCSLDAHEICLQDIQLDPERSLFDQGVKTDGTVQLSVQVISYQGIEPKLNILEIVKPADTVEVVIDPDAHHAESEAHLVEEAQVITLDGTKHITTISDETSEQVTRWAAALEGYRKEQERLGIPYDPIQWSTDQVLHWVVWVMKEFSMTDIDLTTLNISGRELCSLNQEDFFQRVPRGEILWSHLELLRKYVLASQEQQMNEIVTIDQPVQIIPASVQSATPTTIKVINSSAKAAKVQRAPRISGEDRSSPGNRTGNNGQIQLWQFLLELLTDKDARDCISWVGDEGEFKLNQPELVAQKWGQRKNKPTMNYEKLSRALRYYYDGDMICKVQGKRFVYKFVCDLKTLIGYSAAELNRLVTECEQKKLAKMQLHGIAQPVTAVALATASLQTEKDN
In short: as §1

ERG = target: T4, ERG (Homo sapiens, UniProt P11308 1-479); conditions: protein: recombinant; tags: N-terminal GST; dsDNA, one strand shown
T4 sequence: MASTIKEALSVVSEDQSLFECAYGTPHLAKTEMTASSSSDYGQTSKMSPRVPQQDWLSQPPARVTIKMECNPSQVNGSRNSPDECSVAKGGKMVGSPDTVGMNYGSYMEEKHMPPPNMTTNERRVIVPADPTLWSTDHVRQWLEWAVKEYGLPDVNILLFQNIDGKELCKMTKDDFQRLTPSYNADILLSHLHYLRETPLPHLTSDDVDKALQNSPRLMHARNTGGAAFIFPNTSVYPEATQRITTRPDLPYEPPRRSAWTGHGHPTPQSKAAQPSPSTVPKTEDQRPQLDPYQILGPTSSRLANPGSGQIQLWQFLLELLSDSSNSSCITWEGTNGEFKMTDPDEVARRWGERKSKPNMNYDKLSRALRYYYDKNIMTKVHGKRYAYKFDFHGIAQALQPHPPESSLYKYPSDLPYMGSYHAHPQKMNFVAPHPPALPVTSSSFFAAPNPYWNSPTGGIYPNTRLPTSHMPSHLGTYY
In short: as §1

ELF1 = ELF1 (Homo sapiens, UniProt P32519 1-619); conditions: protein: recombinant; tags: N-terminal GST; dsDNA, one strand shown
In short: as §1

EHF = target: T5, EHF (Homo sapiens, UniProt Q9NZC4 1-300); conditions: protein: recombinant; tags: N-terminal GST; dsDNA, one strand shown
T5 sequence: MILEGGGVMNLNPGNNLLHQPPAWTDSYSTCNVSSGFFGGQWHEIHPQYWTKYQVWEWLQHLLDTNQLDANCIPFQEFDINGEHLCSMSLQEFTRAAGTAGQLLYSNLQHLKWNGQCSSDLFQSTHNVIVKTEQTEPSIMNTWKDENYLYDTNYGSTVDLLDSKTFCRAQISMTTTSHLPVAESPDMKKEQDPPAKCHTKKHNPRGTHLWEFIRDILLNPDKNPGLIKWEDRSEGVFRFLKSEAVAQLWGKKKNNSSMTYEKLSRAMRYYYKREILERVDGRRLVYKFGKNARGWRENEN
In short: as §1

SPI1 = SPI1 (Homo sapiens, UniProt P17947 1-270); conditions: protein: recombinant; tags: N-terminal GST; dsDNA, one strand shown
In short: as §1

SPIB = SPIB (Homo sapiens, UniProt Q01892 1-262); conditions: protein: recombinant; tags: N-terminal GST; dsDNA, one strand shown
In short: as §1

ELK3 = target: T6, ELK3 (Homo sapiens, UniProt P41970 1-407); conditions: protein: recombinant; tags: N-terminal GST; dsDNA, one strand shown
T6 sequence: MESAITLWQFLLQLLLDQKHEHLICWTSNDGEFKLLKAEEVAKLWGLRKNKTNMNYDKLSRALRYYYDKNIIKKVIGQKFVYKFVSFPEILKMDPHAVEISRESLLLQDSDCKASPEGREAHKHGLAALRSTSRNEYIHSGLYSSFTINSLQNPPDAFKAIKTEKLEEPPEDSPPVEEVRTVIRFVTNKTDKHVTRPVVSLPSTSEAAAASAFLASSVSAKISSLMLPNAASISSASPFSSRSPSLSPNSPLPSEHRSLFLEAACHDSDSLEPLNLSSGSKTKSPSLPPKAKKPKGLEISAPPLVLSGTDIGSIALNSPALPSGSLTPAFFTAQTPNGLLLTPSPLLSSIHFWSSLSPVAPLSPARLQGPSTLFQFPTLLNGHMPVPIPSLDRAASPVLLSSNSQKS
In short: as §1

FEV = target: T7, FEV (Homo sapiens, UniProt Q99581 1-238); conditions: protein: recombinant; tags: N-terminal GST; dsDNA, one strand shown
T7 sequence: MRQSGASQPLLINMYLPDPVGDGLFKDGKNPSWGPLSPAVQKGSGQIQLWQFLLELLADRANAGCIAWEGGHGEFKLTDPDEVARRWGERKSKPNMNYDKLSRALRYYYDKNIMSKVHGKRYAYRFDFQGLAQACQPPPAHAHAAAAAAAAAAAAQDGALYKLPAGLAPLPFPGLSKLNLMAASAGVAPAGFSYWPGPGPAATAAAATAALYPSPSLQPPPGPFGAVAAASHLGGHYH
In short: as §1

ETV5 = ETV5 (Homo sapiens, UniProt P41161 1-510); conditions: protein: recombinant; tags: N-terminal GST; dsDNA, one strand shown
In short: as §1

HSF1 = HSF1 (Homo sapiens, UniProt Q00613 1-529); conditions: protein: recombinant; tags: N-terminal GST; chain copies: 3; dsDNA, one strand shown
In short: as §1

SPIC = target: T8, SPIC (Homo sapiens, UniProt Q8N5J4 1-248); conditions: protein: recombinant; tags: N-terminal GST; dsDNA, one strand shown
T8 sequence: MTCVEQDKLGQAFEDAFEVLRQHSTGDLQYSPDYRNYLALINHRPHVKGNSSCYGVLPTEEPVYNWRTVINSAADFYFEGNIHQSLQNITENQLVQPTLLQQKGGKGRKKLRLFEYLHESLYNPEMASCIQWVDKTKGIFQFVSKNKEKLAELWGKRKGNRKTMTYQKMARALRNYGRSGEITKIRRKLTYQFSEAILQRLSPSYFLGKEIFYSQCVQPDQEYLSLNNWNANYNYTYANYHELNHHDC
In short: as §1

ELF4 = ELF4 (Homo sapiens, UniProt Q99607 1-663); conditions: protein: recombinant; tags: N-terminal GST; dsDNA, one strand shown
In short: as §1

ELK4 = target: T9, ELK4 (Homo sapiens, UniProt P28324-2 1-405); conditions: protein: recombinant; tags: N-terminal GST; dsDNA, one strand shown
T9 sequence: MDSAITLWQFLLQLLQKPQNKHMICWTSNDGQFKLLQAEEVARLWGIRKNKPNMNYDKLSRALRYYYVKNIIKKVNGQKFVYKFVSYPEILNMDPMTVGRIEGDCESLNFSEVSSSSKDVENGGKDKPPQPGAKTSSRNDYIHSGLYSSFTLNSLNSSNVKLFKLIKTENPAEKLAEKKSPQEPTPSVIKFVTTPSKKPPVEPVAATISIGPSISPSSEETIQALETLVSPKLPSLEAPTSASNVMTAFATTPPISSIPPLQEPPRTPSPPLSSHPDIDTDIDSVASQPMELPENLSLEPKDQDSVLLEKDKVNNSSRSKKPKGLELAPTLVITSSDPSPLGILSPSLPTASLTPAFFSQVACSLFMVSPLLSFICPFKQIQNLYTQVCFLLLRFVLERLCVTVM
In short: as §1

ETV2 = target: T10, ETV2 (Homo sapiens, UniProt O00321 1-342); conditions: protein: recombinant; tags: N-terminal GST; dsDNA, one strand shown
T10 sequence: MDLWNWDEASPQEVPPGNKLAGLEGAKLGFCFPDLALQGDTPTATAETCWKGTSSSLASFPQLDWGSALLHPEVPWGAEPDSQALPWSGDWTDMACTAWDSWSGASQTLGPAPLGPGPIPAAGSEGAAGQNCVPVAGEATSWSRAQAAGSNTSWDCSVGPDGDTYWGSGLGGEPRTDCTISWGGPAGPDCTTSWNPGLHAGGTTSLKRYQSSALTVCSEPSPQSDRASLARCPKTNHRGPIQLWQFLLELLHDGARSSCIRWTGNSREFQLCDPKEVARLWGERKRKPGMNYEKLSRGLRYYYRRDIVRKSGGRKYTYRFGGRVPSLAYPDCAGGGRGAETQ
In short: as §1

ELF3 = target: T11, ELF3 (Homo sapiens, UniProt P78545 1-371); conditions: protein: recombinant; tags: N-terminal GST; dsDNA, one strand shown
T11 sequence: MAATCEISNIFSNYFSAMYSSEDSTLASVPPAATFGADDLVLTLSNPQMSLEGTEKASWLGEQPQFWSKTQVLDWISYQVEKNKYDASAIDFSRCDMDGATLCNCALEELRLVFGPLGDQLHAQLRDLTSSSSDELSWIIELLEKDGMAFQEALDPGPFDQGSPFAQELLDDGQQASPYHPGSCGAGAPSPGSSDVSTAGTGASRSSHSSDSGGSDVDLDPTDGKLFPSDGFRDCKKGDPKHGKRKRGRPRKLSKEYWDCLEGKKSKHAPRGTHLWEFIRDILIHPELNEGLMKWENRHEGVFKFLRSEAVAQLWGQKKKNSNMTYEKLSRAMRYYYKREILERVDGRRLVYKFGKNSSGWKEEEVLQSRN
In short: as §1

CRX = CRX (Homo sapiens, UniProt O43186 1-299); conditions: protein: recombinant; tags: N-terminal GST; dsDNA, one strand shown
In short: as §1

ETV1 = ETV1 (Homo sapiens, UniProt P50549 1-477); conditions: protein: recombinant; tags: N-terminal GST; dsDNA, one strand shown
In short: as §1

Sequence of ELF1 (P32519 whole entry): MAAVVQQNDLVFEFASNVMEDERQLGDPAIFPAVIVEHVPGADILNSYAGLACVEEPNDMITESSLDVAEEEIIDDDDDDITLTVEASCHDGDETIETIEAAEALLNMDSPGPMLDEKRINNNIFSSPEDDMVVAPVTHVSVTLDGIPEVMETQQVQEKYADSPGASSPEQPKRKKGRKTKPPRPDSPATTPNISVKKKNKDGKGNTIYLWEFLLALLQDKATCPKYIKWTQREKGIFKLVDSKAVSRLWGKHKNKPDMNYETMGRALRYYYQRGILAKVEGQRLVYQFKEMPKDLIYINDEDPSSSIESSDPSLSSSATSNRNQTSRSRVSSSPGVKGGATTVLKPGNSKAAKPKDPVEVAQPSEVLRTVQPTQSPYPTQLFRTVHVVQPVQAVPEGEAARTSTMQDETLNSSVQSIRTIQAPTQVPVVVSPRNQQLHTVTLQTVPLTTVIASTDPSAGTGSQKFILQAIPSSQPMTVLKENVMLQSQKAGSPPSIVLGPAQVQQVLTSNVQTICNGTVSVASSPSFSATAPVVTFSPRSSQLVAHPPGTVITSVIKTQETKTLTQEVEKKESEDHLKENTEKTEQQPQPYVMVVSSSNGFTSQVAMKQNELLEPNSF
Sequence of ETV5 (P41161 whole entry): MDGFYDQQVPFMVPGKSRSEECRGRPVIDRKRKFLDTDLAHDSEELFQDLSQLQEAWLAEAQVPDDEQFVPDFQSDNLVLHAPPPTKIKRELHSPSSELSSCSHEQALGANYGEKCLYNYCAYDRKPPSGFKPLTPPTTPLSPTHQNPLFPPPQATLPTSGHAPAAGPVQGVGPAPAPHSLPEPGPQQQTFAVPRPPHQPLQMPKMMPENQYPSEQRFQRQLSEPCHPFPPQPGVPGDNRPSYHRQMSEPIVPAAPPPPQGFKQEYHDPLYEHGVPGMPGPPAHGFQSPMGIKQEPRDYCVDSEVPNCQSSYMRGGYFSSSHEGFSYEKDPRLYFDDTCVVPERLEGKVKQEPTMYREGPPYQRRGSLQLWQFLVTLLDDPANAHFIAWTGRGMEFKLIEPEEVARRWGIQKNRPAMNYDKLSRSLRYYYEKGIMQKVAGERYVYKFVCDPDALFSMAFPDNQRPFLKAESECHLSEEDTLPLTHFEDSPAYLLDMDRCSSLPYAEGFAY
Sequence of HSF1 (Q00613 whole entry): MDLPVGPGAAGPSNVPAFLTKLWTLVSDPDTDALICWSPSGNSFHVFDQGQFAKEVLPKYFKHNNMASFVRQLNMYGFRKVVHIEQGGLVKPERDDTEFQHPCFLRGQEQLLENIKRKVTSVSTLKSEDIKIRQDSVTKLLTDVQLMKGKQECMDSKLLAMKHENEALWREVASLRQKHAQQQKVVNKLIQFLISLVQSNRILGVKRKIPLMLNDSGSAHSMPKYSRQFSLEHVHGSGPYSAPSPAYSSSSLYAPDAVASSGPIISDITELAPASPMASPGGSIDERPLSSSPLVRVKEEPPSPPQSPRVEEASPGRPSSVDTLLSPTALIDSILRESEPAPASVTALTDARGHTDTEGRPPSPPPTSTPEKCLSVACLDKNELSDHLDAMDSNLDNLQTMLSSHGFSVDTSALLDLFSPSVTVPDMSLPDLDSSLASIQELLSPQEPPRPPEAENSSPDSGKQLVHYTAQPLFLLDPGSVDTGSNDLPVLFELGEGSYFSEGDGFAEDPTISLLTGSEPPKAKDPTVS
Sequence of ETV1 (P50549 whole entry): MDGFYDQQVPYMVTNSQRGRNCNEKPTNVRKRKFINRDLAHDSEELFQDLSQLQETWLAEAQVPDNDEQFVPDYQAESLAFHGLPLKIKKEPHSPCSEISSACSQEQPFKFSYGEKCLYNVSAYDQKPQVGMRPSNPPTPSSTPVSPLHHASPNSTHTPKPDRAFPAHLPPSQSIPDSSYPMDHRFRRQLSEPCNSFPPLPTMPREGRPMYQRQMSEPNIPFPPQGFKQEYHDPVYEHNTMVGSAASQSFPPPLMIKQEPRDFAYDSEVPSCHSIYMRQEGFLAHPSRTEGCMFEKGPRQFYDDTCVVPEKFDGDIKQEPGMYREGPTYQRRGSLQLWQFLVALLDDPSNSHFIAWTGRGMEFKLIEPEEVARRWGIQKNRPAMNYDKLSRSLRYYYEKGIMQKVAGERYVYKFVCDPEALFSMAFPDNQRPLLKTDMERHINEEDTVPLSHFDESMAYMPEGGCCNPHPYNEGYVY
Sequence of ELF4 (Q99607 whole entry): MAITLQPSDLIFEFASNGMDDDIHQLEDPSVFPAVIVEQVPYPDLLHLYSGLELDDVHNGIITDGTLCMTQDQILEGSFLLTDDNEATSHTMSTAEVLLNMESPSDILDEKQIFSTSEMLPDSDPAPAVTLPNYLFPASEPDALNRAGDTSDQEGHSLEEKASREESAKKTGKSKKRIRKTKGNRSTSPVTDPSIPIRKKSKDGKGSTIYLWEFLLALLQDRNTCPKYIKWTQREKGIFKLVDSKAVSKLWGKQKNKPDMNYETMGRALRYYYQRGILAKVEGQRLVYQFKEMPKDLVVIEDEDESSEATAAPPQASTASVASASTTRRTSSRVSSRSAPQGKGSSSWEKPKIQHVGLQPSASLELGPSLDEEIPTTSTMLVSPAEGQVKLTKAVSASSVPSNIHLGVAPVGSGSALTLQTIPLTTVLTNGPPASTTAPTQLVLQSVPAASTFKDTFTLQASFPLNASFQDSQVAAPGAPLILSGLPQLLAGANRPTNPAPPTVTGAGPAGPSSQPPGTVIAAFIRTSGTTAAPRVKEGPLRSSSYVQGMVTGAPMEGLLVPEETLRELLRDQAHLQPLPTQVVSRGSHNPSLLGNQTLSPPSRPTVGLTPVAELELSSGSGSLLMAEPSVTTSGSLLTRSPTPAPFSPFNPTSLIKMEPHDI
Sequence of CRX (O43186 whole entry): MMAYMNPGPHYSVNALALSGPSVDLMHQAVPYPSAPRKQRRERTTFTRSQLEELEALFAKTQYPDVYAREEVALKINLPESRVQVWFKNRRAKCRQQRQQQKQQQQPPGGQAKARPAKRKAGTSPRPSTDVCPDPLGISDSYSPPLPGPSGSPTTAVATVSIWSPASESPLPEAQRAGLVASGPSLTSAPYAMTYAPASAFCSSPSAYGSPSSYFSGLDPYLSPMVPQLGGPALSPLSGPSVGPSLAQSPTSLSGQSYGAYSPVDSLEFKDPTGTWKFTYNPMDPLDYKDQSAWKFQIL
Sequence of SPIB (Q01892 whole entry): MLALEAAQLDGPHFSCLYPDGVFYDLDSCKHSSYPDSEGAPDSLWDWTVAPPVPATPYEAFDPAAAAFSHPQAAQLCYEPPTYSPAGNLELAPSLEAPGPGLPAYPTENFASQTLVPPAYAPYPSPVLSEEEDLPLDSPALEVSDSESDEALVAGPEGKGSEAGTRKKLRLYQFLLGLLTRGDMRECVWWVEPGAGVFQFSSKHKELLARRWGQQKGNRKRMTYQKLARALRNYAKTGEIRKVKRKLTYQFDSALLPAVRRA

Q: Which results are given for ATAGAT?
A: binding signal (FLI1): 1.16 fold enrichment (6-mer frequency, TF over GST control); binding signal (ELK1): 1.14 fold enrichment (6-mer frequency, TF over GST control); binding signal (GABPA): 1.17 fold enrichment (6-mer frequency, TF over GST control); binding signal (ERG): 1.11 fold enrichment (6-mer frequency, TF over GST control); binding signal (ELF1): 1.23 fold enrichment (6-mer frequency, TF over GST control); binding signal (EHF): 1.17 fold enrichment (6-mer frequency, TF over GST control); binding signal (SPI1): 1.07 fold enrichment (6-mer frequency, TF over GST control); binding signal (SPIB): 1.16 fold enrichment (6-mer frequency, TF over GST control); binding signal (ELK3): 1.23 fold enrichment (6-mer frequency, TF over GST control); binding signal (FEV): 1.15 fold enrichment (6-mer frequency, TF over GST control); binding signal (ETV5): 1.11 fold enrichment (6-mer frequency, TF over GST control); binding signal (HSF1): 1.42 fold enrichment (6-mer frequency, TF over GST control); binding signal (SPIC): 1.2 fold enrichment (6-mer frequency, TF over GST control); binding signal (ELF4): 1.17 fold enrichment (6-mer frequency, TF over GST control); binding signal (ELK4): 1.13 fold enrichment (6-mer frequency, TF over GST control); binding signal (ETV2): 1.19 fold enrichment (6-mer frequency, TF over GST control); binding signal (ELF3): 1.13 fold enrichment (6-mer frequency, TF over GST control); binding signal (CRX): 1.49 fold enrichment (6-mer frequency, TF over GST control); binding signal (ETV1): 1.19 fold enrichment (6-mer frequency, TF over GST control)
